VHR inh abs: inhibitors of human VHR1 phosphatase (DUSP3). AID 1654. inhibition, % at 13.3 µM. P51452. hit rate 0.52% among 290,000. recombinant VHR phosphatase, pNPP absorbance; in the data active = inhibition above about 50%
Target sequence (P51452 whole entry, looked up): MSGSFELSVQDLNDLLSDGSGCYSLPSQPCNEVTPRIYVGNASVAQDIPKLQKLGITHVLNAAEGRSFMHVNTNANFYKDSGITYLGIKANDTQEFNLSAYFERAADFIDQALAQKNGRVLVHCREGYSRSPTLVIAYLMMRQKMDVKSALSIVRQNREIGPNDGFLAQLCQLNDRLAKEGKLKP
Mtb hypoxia inh: inhibitors of hypoxia-regulated fluorescent reporter in Mycobacterium tuberculosis | fluorescence inhibition, % (test concentration not listed) | hit rate 0.1% among 300,000 | M. tuberculosis hypoxia-regulated fluorescent reporter, fluorescence | AID 1159583; in the data active = fluorescence inhibition mostly above about 23%, no sharp cut-off; inactive = mostly below about 17%
MazEF act: MazEF (E. coli) toxin RNase activation | activation, % at 20 µM | P0AE70 | hit rate 0.32% among 350,000 | AID 504720 | FAM/BHQ RNA-DNA oligo cleavage fluorescence, 5 h; in the data active = activation above about 50%
Target sequence (P0AE70 whole entry, looked up): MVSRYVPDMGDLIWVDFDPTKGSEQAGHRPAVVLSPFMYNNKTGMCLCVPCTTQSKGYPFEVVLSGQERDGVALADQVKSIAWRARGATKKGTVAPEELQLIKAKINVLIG
3CLpro inhibitor: SARS-CoV 3CLpro protease inhibition. P0C6X7. recombinant SARS-CoV 3CLpro, quenched FRET peptide cleavage. inhibition, % at 6 µM. hit rate 0.14% among 290,000; in the data active = inhibition above about 12%
PrPC surface inh: reduces human prion protein on the cell surface. cell surface PrPC, TR-FRET read-out. AID 720596. hit rate 0.43% among 370,000. inhibition, % at 13.8 µM. P04156; in the data active = inhibition above about 24%; note: 0% = median of the test wells and 100% = reference compound wells
PrP UTR inh: inhibition of PrP 5' UTR reporter expression. hit rate 0.35% among 340,000. cell-based PrP 5' UTR mRNA reporter, plate reader. inhibition, % (no concentration beside the values). AID 488862; in the data active = inhibition above about 52%; note: 0 = median of the neutral control wells
The depositor's hits bear a star; . = no result shown; + = active, no number. Rows were chosen to be rich in hits. Some 1.5% of all compounds tested hit in one or more screens of this group.

SMILES | VHR inh abs | Mtb hypoxia inh | MazEF act | 3CLpro inhibitor | PrPC surface inh | PrP UTR inh
Nc1nonc1-n1nnc(C(=O)N/N=C/c2ccc3c(c2)OCO3)c1CSc1ccccc1 | 12.8 | . | 72.1* | 2.5 | -0.8 | -79.2
O=C1C(=Cc2cccn2-c2ccc(O)cc2)C(=O)c2ccccc21 | 40.7 | -3.6 | 262.8* | 3.3 | -6.8 | -5.1
COc1ccc(CCNC(=O)c2ccccc2)cc1 | 9.2 | . | 2.5 | 6.2 | -7.9 | 16.6
Nc1nc(CN2CCN(c3ccccc3)CC2)nc(N2CCCc3ccccc32)n1 | 18.2 | -4.6 | -5.9 | 2.3 | 4.2 | -8.5
O=C(Nc1ccc(-n2cnnn2)cc1)C1CCCCC1 | 51.6* | 5.2 | 7.1 | -0.4 | 0.4 | -19.9
COc1ccc(-c2ccc(/C=C3/C(=N)N4C(C)=CSC4=NC3=O)o2)c([N+](=O)[O-])c1 | 13.3 | 4.3 | 67.9* | -2.9 | 1.9 | -4.1
CCOC(=O)c1c(NC(=O)Nc2ccc(C)cc2)sc2c1CCN(C)C2 | 13.1 | -2.8 | 50.3* | -7.1 | 0.4 | -19.9
O=[N+]([O-])c1cc(S(=O)(=O)Nc2ccccc2)ccc1NCc1cccnc1 | 59.9* | 2.7 | -0.1 | -4.4 | -20.1 | -7.4
Cc1ccc(O)c(C2=Nc3ccccc3N=C(c3ccco3)C2)c1 | 18.6 | 15.5 | 81.8* | 2.8 | -3.6 | -12.5
C#CCOCCOCCOCCNc1nc(N2CCN(C(=O)C(Cc3ccc(O)cc3)n3cc(C(N)C(C)CC)nn3)CC2)nc(N2CCN(C(=O)C(C(C)CC)n3cc(C(N)CO)nn3)CC2)n1 (stereo unspecified) | . | 3.5 | . | . | . | .
COc1cccc(-c2cn(CC3CCC(C4CCC(Cn5cc(-c6cccc(OC)c6)nn5)O4)O3)nn2)c1 (stereo unspecified) | . | -2.0 | . | . | . | .
C=CC(=O)Nc1cccc(Nc2nc(N[C@H]3CC[C@H](N(C)C)CC3)nc3c2ncn3C(C)C)c1 | . | . | 14.8 | . | . | 71.2*
COC(=O)C(Cc1ccccc1)NS(=O)(=O)NC(Cc1ccccc1)C(=O)OC (stereo unspecified) | . | -4.5 | . | . | . | .
Cc1cccc(OCC(=O)NCCNC(=O)c2ccncc2)c1 | 59.7* | 14.3 | 3.1 | -4.3 | 1.0 | -5.2
N#C/C(=C\c1cn(CCOc2ccccc2)c2ccccc12)C(=O)NCc1cccs1 | -4.7 | 11.6 | 59.3* | 7.5 | -0.4 | -20.3
CC(C)(C)NS(=O)(=O)c1ccc(CCC(=O)Nc2ccc3c(c2)OCCO3)cc1 | 51.3* | 7.0 | 0.8 | 3.5 | 8.2 | -20.8
COc1ccc(NC(=O)CN(C)S(=O)(=O)c2ccccc2)c([N+](=O)[O-])c1 | 15.7 | 16.5 | 262.9* | 3.2 | 2.7 | -24.8
Cc1ccc(N2CC(C(=O)NC(C)CCc3ccccc3)CC2=O)cc1 (stereo unspecified) | 52.8* | -1.7 | 3.2 | -3.2 | -8.3 | 3.9
CCOC(=O)N1CCN(S(=O)(=O)c2ccc(NC(C)=O)cc2)CC1 | 52.0* | 14.6 | 1.8 | 0.5 | 1.6 | -23.4
O=C(NCC(=O)N(c1ccccc1)C(C(=O)NC1CCCCC1)c1cccnc1)c1cccs1 (stereo unspecified) | 52.0* | 11.4 | 1.4 | 3.9 | 4.0 | -19.0
COc1ccc(/C=C2\CCCC(C(=O)C(F)(F)F)=C2O)cc1 | 35.0 | . | 474.6* | -3.8 | -9.8 | -38.0
O=S(=O)(c1ccc(F)cc1)N1CN(Cc2ccco2)c2nc3ccccc3nc21 | 51.6* | 1.2 | -1.2 | -6.3 | -5.9 | -14.1
Cn1c2c(c(=O)n(C)c1=O)C(C(F)(F)F)(C(F)(F)F)N=C(c1ccccc1Cl)N2 | 13.3 | 2.2 | -5.4 | 2.9 | 14.0 | -16.0
Cc1ccc2[nH]c3c(=O)n(N)c(C)nc3c2c1 | 10.3 | 11.8 | 4.2 | -3.3 | 6.8 | -40.1
Fc1ccccc1C=NNc1ncnc2ccccc12 | . | 13.0 | . | . | . | .
SMILES | VHR inh abs | Mtb hypoxia inh | MazEF act | 3CLpro inhibitor | PrPC surface inh | PrP UTR inh
CCc1ccc(NC(=S)NC(=O)c2c(-c3ccccc3Cl)noc2C)cc1 | 4.8 | 6.6 | -0.5 | 2.0 | 3.0 | -6.2
CC(=NNC(=O)c1cccs1)c1ccncc1 | . | 9.0 | . | . | . | .
N#Cc1c(N=Cc2cccnc2)sc2c1CCCC2 | . | 0.1 | . | . | . | .
O=[N+]([O-])c1cccc(-c2nc(-c3cccs3)c(-c3cccs3)[nH]2)c1 | 27.6 | -6.4 | 110.6* | 6.4 | -4.9 | 7.6
C=CCOc1ccc(C(CC)=NO)c(OC)c1 | . | 3.6 | . | . | . | .
N=c1n(CC(=O)c2ccc([N+](=O)[O-])cc2)c2ccccc2n1Cc1ccccc1Cl | 5.4 | 1.2 | 9.0 | 3.7 | 2.6 | 8.3
CCOC(=O)c1c(NC(=O)CN2C(=O)NC3(CCCCC3C)C2=O)sc(C(=O)N(C)C)c1C (stereo unspecified) | . | 4.9 | 4.3 | . | -5.7 | 5.1
O=C(NC(Cc1ccccc1)C(=O)O)c1ccncc1 (stereo unspecified) | . | -3.0 | . | . | . | .
CC(C)CN=c1cc(-c2ccccc2)oc2ccc(Cl)cc12 | 4.9 | 41.6* | 7.7 | -4.3 | -11.8 | -64.4
COc1ccc(NC(=O)CC(=O)Nc2ccc(OC)cc2OC)c(OC)c1 | -4.9 | 1.9 | -8.2 | -5.2 | -3.4 | -8.6
O=C(CSc1n[nH]c(-c2cccs2)n1)N1CCCc2ccccc21 | 9.1 | 2.4 | -1.9 | 3.4 | 1.5 | -18.6
O=C(CCC(=O)Nc1ccc(F)cc1)NN=Cc1ccc(Br)cc1 | . | 1.6 | . | . | . | .
O=C(NCc1ccco1)C(c1ccncc1)N(C(=O)Cn1nnc2ccccc21)c1ccccc1F (stereo unspecified) | 13.0 | 9.0 | 9.1 | 4.9 | 2.1 | -11.4
NCCCCC1CNC(=S)N1CC1(c2ccccc2)CC1 (stereo unspecified) | . | 21.9 | . | . | . | .
Cc1nc2nc(SCC(=O)NCc3ccco3)nn2c(C)c1Cc1c(F)cccc1Cl | 51.0* | 6.0 | 3.7 | -4.3 | -2.9 | -20.5
CCOc1ccc(OCCC(=O)OCC(=O)c2c(N)n(CC(C)C)c(=O)n(C)c2=O)cc1 | . | . | -1.1 | . | 0.7 | .
CC=C1CC(C)[C@](O)(CO)C(=O)OCC2=CCN3CCC(OC1=O)C23 (stereo partly specified) | . | 3.7 | . | . | . | .
FC(F)Oc1ccccc1C=Nn1cnc2ccccc21 | . | -12.1 | . | . | . | .
O=C(Nc1ccccc1C(=O)NN=Cc1ccc(F)cc1)c1ccccc1Br | . | 5.5 | . | . | . | .
CCCCCn1nc(-c2ccccc2)c2nc3ccccc3nc21 | 14.7 | . | -899.5 | 4.2 | 3.1 | -21.8
O=C1CCC(O)CCN1C(CSc1ccccc1)Cc1ccccc1 (stereo unspecified) | . | 7.0 | . | . | . | .
Cc1nonc1NC(=O)CSc1nc(CCC2CCCC2)nc2ccccc12 | -0.1 | 2.7 | 7.8 | -1.3 | 5.5 | -3.4
Cc1cc(NC(=O)c2cc(-c3cccs3)nc3ccccc23)no1 | 10.8 | 3.1 | -1.5 | -4.2 | -6.6 | -11.1
NC(=O)C1CCCNc2c(F)cc([N+](=O)[O-])cc2C(=O)NC(CO)C(=O)NCC(=O)N1 (stereo unspecified) | . | 3.9 | . | . | . | .
CN(C)S(=O)(=O)c1ccc(C(=O)OCC(=O)NC(=O)NC2CCCC2)cc1 | . | 30.7* | 2.0 | . | -6.2 | -2.6
COc1ccccc1OCCNc1ccc(S(=O)(=O)N2CCCC2)cn1 | . | 6.8 | 166.9* | . | -6.4 | -14.4
COc1ccc(OC)c(CNC(=O)C2CCN(S(=O)(=O)N3CCCCC3)CC2)c1 | 51.2* | 0.4 | 1.5 | 4.9 | 2.0 | -5.4

Bioassay records: PubChem, several laboratories
